Active and inactive are the calls of the source.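 The calls were made as follows: active = blocks over 70% of labeled estradiol binding at 10 µM, or over a set limit at 100 nM; inactive = the rest.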
Biological target: Estrogen receptor beta (Homo sapiens) (UniProt Q92731)
Assay: ERbeta ligand binders by competition, primary screen, cell-based, Cos7 ERbeta-GFP, flow cytometry (AID 1210);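 also: 0% = DMSO vehicle wells and 100% = complete loss of labeled estradiol signal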
Settings: fluorescent estrogen binding, stronger effect = higher value
[1] = ligand binding inhibition, at 0.1 µM

Estrogen receptor beta (Homo sapiens), sequence (Q92731 whole entry, looked up): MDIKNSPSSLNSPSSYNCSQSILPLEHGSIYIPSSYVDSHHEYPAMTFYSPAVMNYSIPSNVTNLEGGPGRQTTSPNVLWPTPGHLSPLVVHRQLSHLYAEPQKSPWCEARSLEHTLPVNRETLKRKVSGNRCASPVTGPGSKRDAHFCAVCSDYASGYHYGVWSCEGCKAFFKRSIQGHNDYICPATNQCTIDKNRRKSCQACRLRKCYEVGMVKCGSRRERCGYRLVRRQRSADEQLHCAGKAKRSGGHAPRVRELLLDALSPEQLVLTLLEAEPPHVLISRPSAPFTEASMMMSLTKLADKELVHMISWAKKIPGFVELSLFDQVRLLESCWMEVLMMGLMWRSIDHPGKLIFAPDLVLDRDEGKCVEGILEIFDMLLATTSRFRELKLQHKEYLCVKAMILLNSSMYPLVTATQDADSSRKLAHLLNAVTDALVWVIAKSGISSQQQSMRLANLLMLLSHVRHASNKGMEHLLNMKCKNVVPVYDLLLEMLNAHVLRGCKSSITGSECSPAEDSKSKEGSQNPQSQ

SMILES | inhibition (at 10 µM) | inhibition [1]
CCOC(=O)c1cc2c(c(CSc3nc4ccccc4c(=O)n3Cc3ccco3)c1)OCOC2 | 67% (inactive) | 4%
CCCc1nc2sc3ccccc3c(=O)c2c(=O)n1Cc1ccco1 | 21% (inactive) | 5%
CCCCn1c(=O)[nH]c2nc3cc(N)ccc3nc2c1=O | 31% (inactive) | 16%
CN(c1ccccc1C(=O)O)S(=O)(=O)c1ccc2c3c(cccc13)C(=O)N2 | 0% (inactive) | 6%
CCc1nc(N)nc(N)c1-c1ccc(Cl)cc1 | 38% (inactive) | 25%
O=S(=O)(NCc1csc(-c2cccnc2)n1)c1ccc(Cl)s1 | 31% (inactive) | 19%
CCc1cccc2c(C(=O)Cn3nnc(-c4ccc(OC)c(OC)c4)n3)c[nH]c12 | 53% (inactive) | 52%
CC(=O)N1c2ccc3ccccc3c2C2C=CCC2C1c1ccc(Br)cc1 (stereo unspecified) | 8% (inactive) | 3%
CCOC(=O)C1CCCN(C(=O)c2ccc(CS(=O)(=O)c3ccc(C)cc3)o2)C1 (stereo unspecified) | 55% (inactive) | 21%
CCN(CC)CCCNC(=O)c1nn(-c2ccccc2OC)c(=O)c2ccccc12 | 40% (inactive) | 19%
O=C(c1cccs1)N1N=C(c2ccccc2)CC1c1ccc(O)cc1 (stereo unspecified) | 69% (inactive) | 23%
CC12CCC(=O)N1C(C(=O)OCC(=O)Nc1sccc1C#N)CS2 (stereo unspecified) | 37% (inactive) | 47%
Cc1cc(C)c2c(c1)[C@@H]1C=CC[C@@H]1[C@H](c1ccc(S(=O)(=O)N3CCOCC3)cc1)N2 | 35% (inactive) | 48%
O=c1c(OC2OC(CO)C(O)C(O)C2O)c(-c2ccc(O)c(O)c2)oc2cc(O)cc(O)c12 (stereo unspecified) | 36% (inactive) | 46%
CCN1CCc2nc(NC(=O)Cc3ccc4c(c3)OCCO4)sc2C1 | 26% (inactive) | 4%
Nc1ccc(-c2nc3c(Cl)c(N)ccc3[nH]2)cc1 | 66% (inactive) | 32%
CCn1c(=NC(=O)c2ccc(N3C(=O)CCC3=O)cc2)sc2c(OC)ccc(OC)c21 | 64% (inactive) | 57%
C/C(N)=C(/C#N)C(=O)CSc1nnc(Nc2ccccc2C)s1 | 44% (inactive) | 13%
COc1ccc(C2Nc3ccccc3C(=O)N2c2ccc(F)cc2)cc1CSc1ccccn1 (stereo unspecified) | 6% (inactive) | 30%
O=C(Nc1sc2c(c1C(=O)O)CCC2)c1ccccc1 | 46% (inactive) | 35%
Cc1ccc(-c2n[nH]c(=S)n2/N=C/C=C\c2ccccc2[N+](=O)[O-])cc1 | 74% (active) | 4%
Oc1ccc(C2=Nn3c(nnc3-c3ccco3)SC2)cc1O | 32% (inactive) | 1%
CC(=O)c1sc2nc(SCC(=O)N3CCCCC3)[nH]c(=O)c2c1C | 27% (inactive) | 12%

SMILES | inhibition (at 10 µM) | inhibition [1]
C1=C(N2CCOCC2)/C(=C/c2nc3ccccc3[nH]2)CC1 | 26% (inactive) | 20%
Cc1ccc(NC(=O)CSc2nc3ccccc3c3nc4ccccc4n23)cc1 | 59% (inactive) | 7%
Cc1ccc(-c2cc(C(=O)NCc3ccco3)c3ccccc3n2)o1 | 36% (inactive) | 47%
Oc1c(C=Nc2cccc3cccnc23)sc2ccccc12 | 31% (inactive) | 30%
O=C(Cc1cccs1)Nc1nncs1 | 26% (inactive) | 16%
O=C(c1cc2sccc2n1Cc1ccccc1)N1CCc2ccccc21 | 42% (inactive) | 2%
CCc1ccc(-c2nn(-c3ccccc3)cc2CSC(=N)N)cc1 | 76% (active) | 71%
c1coc(-c2nn3c(-c4ccco4)nnc3s2)c1 | 37% (inactive) | 28%
COc1ccc(N=Cc2sc(O)c3ccccc23)cc1 | 47% (inactive) | 22%
Cc1noc(C)c1COc1ccc(C(=O)OCC(=O)N2c3ccccc3NC(=O)C2(C)C)cc1 | 42% (inactive) | 30%
Cc1nnc(SCC(=O)NC(=O)NCc2ccco2)n1Cc1ccccc1 | 71% (active) | 53%
Cc1nc2ccc(C(=O)O)cc2[nH]1 | 31% (inactive) | 47%
Clc1ccc(Sc2cc(N3CCOCC3)nc(-c3ccccc3)n2)cc1 | 36% (inactive) | 18%
COc1ccc(C(=O)N/N=C(\C)c2ccc3c(c2)C2C=CCC2C(c2ccccc2)N3)cc1 (stereo unspecified) | 67% (active) | 66%
Cc1ccc(-c2csc(NC(=O)c3ccno3)n2)cc1 | 40% (inactive) | 28%
Oc1ccc(-c2csc(-c3c[nH]c4ccccc34)n2)c(O)c1 | 81% (active) | 29%
O=C(Nc1ccc(N2CCCC2)cc1)C(c1ccccc1)c1ccccc1 | 69% (inactive) | 19%
Nc1ncnc2c1ncn2C1CCC(CO)C(O)C1 (stereo unspecified) | 48% (active) | 69%
Cc1ccsc1/C=C(\C(=O)c1ccc(OC(C)C)cc1)c1nc2ccccc2o1 | 34% (inactive) | 60%
Cc1ccc(S(=O)(=O)Cc2ccc(C(=O)N3CCN(Cc4ccccc4)CC3)o2)cc1 | 37% (inactive) | 18%
FC(F)(F)c1ccc2c(c1)C1C=CCC1C(c1ccncc1)N2 (stereo unspecified) | 0% (inactive) | 51%
C=C1C2C[C@H](O)C(C)(C)[C@@]2(O)[C@H](O)C[C@]23C[C@@](C)(O)[C@H](CC[C@H]12)[C@H]3O (stereo partly specified) | 70% (inactive) | 1%
O=C(Nc1cccc(-c2cn3cccnc3n2)c1)c1ccc2c(c1)OCO2 | 26% (inactive) | 48%

SMILES | inhibition (at 10 µM) | inhibition [1]
C1CCC(c2nn3c(-c4n[nH]c5c4CCC5)nnc3s2)CC1 | 61% (inactive) | 19%
CCC(=O)Oc1ccc(/C(CC)=C(\CC)c2ccc(OC(=O)CC)cc2)cc1 | 68% (active) | 80%
Clc1ccc2nc(-c3ccccn3)c(Nc3ccc4c(c3)OCO4)n2c1 | 60% (inactive) | 2%
COc1cc2c(cc1OC)C(Cc1ccc(O)cc1)N(C)CC2 (stereo unspecified) | 56% (inactive) | 6%
Oc1ccccc1C1=Nc2ccccc2N=C(c2cccs2)C1 | 19% (inactive) | 17%
Nc1ccc(-c2cc(-c3ccc(N)cc3)nc(-c3ccccc3)n2)cc1 | 43% (inactive) | 29%
COC(=O)c1c(NC(=O)Cc2cccs2)sc2c1CCCC2 | 41% (inactive) | 18%
COc1cc(CCC(=O)OCC(=O)Nc2ncc(Cl)cc2Cl)cc(OC)c1OC | 52% (inactive) | 8%
CC(C)(C)NC(=O)c1ccc2c(c1)C1C3CCC(C3)C1C(c1ccccc1)N2 (stereo unspecified) | 3% (inactive) | 64%
N=c1c(C(=O)NCc2ccc(F)cc2)cc2c(=O)n3ccccc3nc2n1Cc1cccnc1 | 30% (inactive) | 34%
CCc1ccc2nc(NC(=O)c3ccc4c(=O)[nH]c(CN5CCOCC5)nc4c3)sc2c1 | 29% (inactive) | 10%
Nc1ccc2nc(-c3cccnc3)[nH]c2c1 | 50% (inactive) | 20%
CCOC(=O)N1CCN(S(=O)(=O)c2ccc(C(=O)Nc3nc4ccc(F)cc4s3)cc2)CC1 | 69% (inactive) | 39%
Cc1cc(Cl)ccc1OCC(=O)OC(C)C(=O)N(C)C (stereo unspecified) | 35% (inactive) | 12%
COc1cccc(-c2nnc(NC(=O)Cc3cccs3)s2)c1 | 30% (inactive) | 47%
COc1cc(C=C(c2nc3ccccc3s2)c2nc3ccccc3s2)ccc1O | 31% (inactive) | 57%
COc1ccc(NC(=O)CSc2nc3ccccc3c3nc4ccccc4n23)cc1 | 38% (inactive) | 44%
O=C(O)C1OC(Oc2c(-c3ccc(O)c(O)c3)oc3cc(O)cc(O)c3c2=O)C(O)C(O)C1O (stereo unspecified) | 55% (inactive) | 2%
Cc1csc(C(C#N)C(=O)c2ccncc2)n1 (stereo unspecified) | 13% (inactive) | 4%
COc1nc(-c2ccc(Cl)cc2)ccc1-c1noc(-c2ccco2)n1 | 72% (active) | 56%
Cc1cc(C(=O)CSc2nnc(-c3ccccc3F)o2)c(C)n1Cc1cccs1 | 51% (inactive) | 30%
O=C(Cc1cccs1)Nc1ccc(S(=O)(=O)N2CCCCC2)cc1 | 37% (inactive) | 38%

From PubChem BioAssay AID1210 (NMMLSC, 2008)
